Records with an inconclusive call do not appear. Unmarked numbers belong to inactive results. The source made the active and inactive calls. Calls follow the shape of the dose curve; as a rule, active = well fitted curve in the direction sought with a large enough effect in the repeat runs; inconclusive = weak or mixed curves; inactive = no such curve, though single readings can be large; an effect the other way counts as inactive or inconclusive.
Test system: not listed separately
Experiment: qHTS assay to identify small molecule antagonists of the estrogen related receptor (ERR) signaling pathway from Tox21 library - cell viability counter screen (AID 1224834); also: nearly all actives have a fitted effect of over 30% in size
Conditions: ERR reporter cells viability, CellTiter-Fluor, 17.5 h; series mostly up to 92.4 µM; viability change, negative = cytotoxic: at the top concentration
Procedure, shortened: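 Seeded ERR cells were rested 6 h at 37 C/5% CO2 before compounds, positive and negative controls or DMSO were added. Incubation continued for 17.5 h, and viability was then quantified by CellTiter-Fluor fluorescence.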
% is scaled to controls: 0 for no effect and ±100 for the full control effect.

| SMILES | viability change, negative = cytotoxic |
| --- | --- |
| CCN(CC)c1nc(C)cc(OP(=S)(OC)OC)n1 | 0.337% |
| O=P(O)(Oc1ccccc1)Oc1ccccc1 | 5.73% |
| C#C[C@]1(O)C=C[C@H]2[C@@H]3CCC4=CC(=O)CC[C@@H]4[C@H]3CC[C@@]21CC | -12.8% [at 42.5 µM] |
| ClC(Cl)C(Cl)Cl | 0.444% |
| CN(C)CCc1ccc(O)cc1 | 8.98% [at 42.5 µM] |
| C(CCOCC1CO1)COCC1CO1 (stereo not given) | -0.0595% |
| CCCCC(=O)Cl | 3.49% |
| CCCCOC(=O)c1ccccc1N | -9.35% |
| Cc1ncc(CNC(=O)N(CCCl)N=O)c(N)n1 | 2.73% [at 42.5 µM] |
| CCCCCCI | 3.52% |
| ClCCOCOCCCl | -0.0448% |
| ClCC(Cl)Cl | 5.43% |
| O=C1OC(c2ccc(O)c(S(=O)(=O)O)c2)(c2ccc(O)c(S(=O)(=O)O)c2)c2c(Br)c(Br)c(Br)c(Br)c21 | -1.08% [at 42.5 µM] |
| c1cc2c(c(N3CCNCC3)c1)OCCO2 | 2.5% [at 42.5 µM] |
| CCC(C)n1c(=O)[nH]c(C)c(Br)c1=O (stereo not given) | 1.5% |
| COC(=O)c1c(C(F)F)nc(C(F)(F)F)c(C2=NCCS2)c1CC(C)C | 0.0446% |
| C1CCC(C2CCCCC2)CC1 | 1.31% |
| Cc1nnc2n1-c1sc(CCC(=O)N3CCOCC3)cc1C(c1ccccc1Cl)=NC2 | 5.6% [at 42.5 µM] |
| c1coc(-c2nc3ccccc3[nH]2)c1 | 0.591% |
| Cc1ncsc1CCCl | 4.84% [at 42.5 µM] |
| CC1CCC(=O)O1 (stereo not given) | -5.77% |
| OCCSCSCCO | -0.16% |
| CCc1cc2c(s1)-n1c(C)nnc1CN=C2c1ccccc1Cl | -5.62% [at 42.5 µM] |
| OC(Cn1cncn1)(c1ccc(F)cc1)c1ccccc1F (stereo not given) | 4.57% |
| N#Cc1c(Cl)cccc1Cl | 3.22% |
| CNCC(=O)c1ccc(O)c(O)c1 | -4.39% [at 42.5 µM] |
| ClCC(Cl)(Cl)Cl | 1.83% |
| CCCCCCBr | -1.13% |
| C=CC1CC=CCC1 (stereo not given) | 1.74% |
| CCOC(=O)C1(c2ccccc2)CCN(CCc2ccc(N)cc2)CC1 | -3.64% [at 42.5 µM] |

Molecular target: Luciferin 4-monooxygenase (Photinus pyralis) (UniProt P08659)
Experiment: qHTS assay to identify small molecule inhibitors of firefly luciferase (AID 1224835); also: nearly all actives have a fitted effect of over 25% in size; also: potency is read from the fitted curve at half-maximal effect
Conditions: purified P. pyralis luciferase, luminescence inhibition; series mostly up to 115 µM; activity change, negative = inhibition: at the top concentration
Procedure, shortened: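 Quantitative HTS format; KM concentrations of both substrates. Purified P. pyralis FLuc activity quantified from luminescence images.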

Sequence of Luciferin 4-monooxygenase (Photinus pyralis) (P08659 whole entry, looked up): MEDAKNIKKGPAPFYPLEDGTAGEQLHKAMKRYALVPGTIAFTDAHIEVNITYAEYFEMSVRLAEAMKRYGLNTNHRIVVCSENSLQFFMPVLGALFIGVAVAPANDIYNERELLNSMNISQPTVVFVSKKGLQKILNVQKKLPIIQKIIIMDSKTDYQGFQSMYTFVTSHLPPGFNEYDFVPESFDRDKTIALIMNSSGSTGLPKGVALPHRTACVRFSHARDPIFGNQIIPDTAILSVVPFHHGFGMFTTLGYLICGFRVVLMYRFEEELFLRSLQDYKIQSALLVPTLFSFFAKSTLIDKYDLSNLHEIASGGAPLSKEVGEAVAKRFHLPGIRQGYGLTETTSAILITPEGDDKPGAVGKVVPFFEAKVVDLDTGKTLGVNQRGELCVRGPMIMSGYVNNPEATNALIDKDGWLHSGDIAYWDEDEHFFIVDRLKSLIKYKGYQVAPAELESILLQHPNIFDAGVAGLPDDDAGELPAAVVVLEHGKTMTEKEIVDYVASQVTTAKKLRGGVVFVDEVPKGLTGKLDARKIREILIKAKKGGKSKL

| SMILES | activity change, negative = inhibition | Potency |
| --- | --- | --- |
| CCN(CC)c1nc(C)cc(OP(=S)(OC)OC)n1 | -5.46% |  |
| O=P(O)(Oc1ccccc1)Oc1ccccc1 | 2.36% |  |
| C#C[C@]1(O)C=C[C@H]2[C@@H]3CCC4=CC(=O)CC[C@@H]4[C@H]3CC[C@@]21CC | 6.71% [at 52.9 µM] |  |
| ClC(Cl)C(Cl)Cl | 2.91% |  |
| CC(CC(C#N)(c1ccccc1)c1ccccc1)N(C)C (stereo not given) | 3.32% |  |
| CN(C)CCc1ccc(O)cc1 | -2.31% [at 52.9 µM] |  |
| C(CCOCC1CO1)COCC1CO1 (stereo not given) | 2.53% |  |
| CCCCC(=O)Cl | -2.02% |  |
| CCCCOC(=O)c1ccccc1N |  | 40.1 µM (active) |
| Cc1ncc(CNC(=O)N(CCCl)N=O)c(N)n1 | 6.01% [at 52.9 µM] |  |
| ClCCOCOCCCl | -4.09% |  |
| ClCC(Cl)Cl | 2.89% |  |
| CSc1nc(N=[N+]=[N-])nc(NC(C)C)n1 | 2.39% |  |
| O=C1OC(c2ccc(O)c(S(=O)(=O)O)c2)(c2ccc(O)c(S(=O)(=O)O)c2)c2c(Br)c(Br)c(Br)c(Br)c21 | 6.59% [at 52.9 µM] |  |
| Nc1c(Br)cc([N+](=O)[O-])cc1[N+](=O)[O-] | 0.0954% |  |
| c1cc2c(c(N3CCNCC3)c1)OCCO2 | 4.25% [at 52.9 µM] |  |
| CCC(C)n1c(=O)[nH]c(C)c(Br)c1=O (stereo not given) | 3.63% |  |
| CC(C)(C)NCC(O)c1cc(Cl)c(N)c(Cl)c1 (stereo not given) | 2.68% [at 52.9 µM] |  |

| SMILES | activity change, negative = inhibition | Potency |
| --- | --- | --- |
| COC(=O)c1c(C(F)F)nc(C(F)(F)F)c(C2=NCCS2)c1CC(C)C | 3.36% |  |
| C1CCC(C2CCCCC2)CC1 | 1.22% |  |
| Cc1nnc2n1-c1sc(CCC(=O)N3CCOCC3)cc1C(c1ccccc1Cl)=NC2 | 0.979% [at 52.9 µM] |  |
| c1coc(-c2nc3ccccc3[nH]2)c1 |  | 28.3 µM (active) |
| Cc1ncsc1CCCl | 3.07% [at 52.9 µM] |  |
| CC1CCC(=O)O1 (stereo not given) | 2.64% |  |
| OCCSCSCCO | 8.17% |  |
| CCc1cc2c(s1)-n1c(C)nnc1CN=C2c1ccccc1Cl | 1.92% [at 52.9 µM] |  |
| OC(Cn1cncn1)(c1ccc(F)cc1)c1ccccc1F (stereo not given) | 1.9% |  |
| N#Cc1c(Cl)cccc1Cl | 1.09% |  |
| CNCC(=O)c1ccc(O)c(O)c1 | 0.985% [at 52.9 µM] |  |
| ClCC(Cl)(Cl)Cl | 6.97% |  |
| COc1ncc(F)c2nc(S(=O)(=O)Nc3c(F)cccc3F)nn12 | 2.77% [at 52.9 µM] |  |
| O=C(CCCN1CCC(n2c(=O)[nH]c3ccccc32)CC1)c1ccc(F)cc1 | 0.478% [at 52.9 µM] |  |
| CC1(C(=O)Nc2ccc(O)c(Cl)c2Cl)CCCCC1 | -2.77% |  |
| C=CC1CC=CCC1 (stereo not given) | 3.02% |  |
| CCOC(=O)C1(c2ccccc2)CCN(CCc2ccc(N)cc2)CC1 | 2.68% [at 52.9 µM] |  |

Test system: not listed separately
Experiment: qHTS assay to identify small molecule agonists of the constitutive androstane receptor (CAR) signaling pathway - cell viability counter screen (AID 1224836); also: nearly all actives have a fitted effect of over 45% in size
Conditions: HepG2-CYP2B6-hCAR viability, CellTiter-Fluor, 23 h, PK11195 added to every well; series mostly up to 92.4 µM; viability change, negative = cytotoxic: at the top concentration
Procedure, shortened: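 HepG2 cells stably carrying hCAR and a CYP2B6-2.2kb reporter; 15-concentration compounds plus PK11195 (final 0.75 uM), 23 hr at 37 C/5% CO2. Viability read by CellTiter-Fluor fluorescence.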

| SMILES | viability change, negative = cytotoxic |
| --- | --- |
| CCN(CC)c1nc(C)cc(OP(=S)(OC)OC)n1 | 0.53% |
| O=P(O)(Oc1ccccc1)Oc1ccccc1 | 1.41% |
| C#C[C@]1(O)C=C[C@H]2[C@@H]3CCC4=CC(=O)CC[C@@H]4[C@H]3CC[C@@]21CC | 6.95% [at 42.5 µM] |
| ClC(Cl)C(Cl)Cl | 6.32% |
| CN(C)CCc1ccc(O)cc1 | -3.07% [at 42.5 µM] |
| C(CCOCC1CO1)COCC1CO1 (stereo not given) | 3.74% |
| CCCCC(=O)Cl | 2.94% |
| CCCCOC(=O)c1ccccc1N | 4.14% |
| Cc1ncc(CNC(=O)N(CCCl)N=O)c(N)n1 | 10.2% [at 42.5 µM] |
| CCCCCCI | 0.682% |
| ClCCOCOCCCl | -4.8% |
| ClCC(Cl)Cl | 0.886% |
| CSc1nc(N=[N+]=[N-])nc(NC(C)C)n1 | 4.41% |
| O=C1OC(c2ccc(O)c(S(=O)(=O)O)c2)(c2ccc(O)c(S(=O)(=O)O)c2)c2c(Br)c(Br)c(Br)c(Br)c21 | 1.03% [at 42.5 µM] |
| Nc1c(Br)cc([N+](=O)[O-])cc1[N+](=O)[O-] | -16.3% |
| c1cc2c(c(N3CCNCC3)c1)OCCO2 | 2.33% [at 42.5 µM] |
| CCC(C)n1c(=O)[nH]c(C)c(Br)c1=O (stereo not given) | 1.74% |
| COC(=O)c1c(C(F)F)nc(C(F)(F)F)c(C2=NCCS2)c1CC(C)C | 2.18% |

| SMILES | viability change, negative = cytotoxic |
| --- | --- |
| C1CCC(C2CCCCC2)CC1 | -6.63% |
| Cc1nnc2n1-c1sc(CCC(=O)N3CCOCC3)cc1C(c1ccccc1Cl)=NC2 | 1.04% [at 42.5 µM] |
| c1coc(-c2nc3ccccc3[nH]2)c1 | -2.71% |
| Cc1ncsc1CCCl | 10.2% [at 42.5 µM] |
| CC1CCC(=O)O1 (stereo not given) | -0.37% |
| OCCSCSCCO | -0.894% |
| CCc1cc2c(s1)-n1c(C)nnc1CN=C2c1ccccc1Cl | 8.46% [at 42.5 µM] |
| OC(Cn1cncn1)(c1ccc(F)cc1)c1ccccc1F (stereo not given) | -4.74% |
| N#Cc1c(Cl)cccc1Cl | 0.808% |
| CNCC(=O)c1ccc(O)c(O)c1 | 0.382% [at 42.5 µM] |
| ClCC(Cl)(Cl)Cl | 1.52% |
| COc1ncc(F)c2nc(S(=O)(=O)Nc3c(F)cccc3F)nn12 | 1.22% [at 42.5 µM] |
| CCCCCCBr | -10.5% |
| O=C(CCCN1CCC(n2c(=O)[nH]c3ccccc32)CC1)c1ccc(F)cc1 | -13.6% [at 42.5 µM] |
| CC1(C(=O)Nc2ccc(O)c(Cl)c2Cl)CCCCC1 | -7.69% |
| C=CC1CC=CCC1 (stereo not given) | 4.19% |
| CCOC(=O)C1(c2ccccc2)CCN(CCc2ccc(N)cc2)CC1 | -7.22% [at 42.5 µM] |

From PubChem BioAssay (Tox21)
